Measured values from PubChem BioAssay AID588689 (Southern Research Specialized Biocontainment Screening …, 2011).
Hit rate of the full screen: of about 340,000 compounds, about 1,000 (0.29%) were called active. Rule as the data show it: inconclusive = inhibition above about 29% without an active follow-up result; inactive = below that. The list is a sample of the results. Measured potencies and affinities stand elsewhere.

Target: Genome polyprotein (Dengue virus type 2 (strain 16681-PDK53)) (UniProt P29991)
Sequence (P29991 whole entry, looked up): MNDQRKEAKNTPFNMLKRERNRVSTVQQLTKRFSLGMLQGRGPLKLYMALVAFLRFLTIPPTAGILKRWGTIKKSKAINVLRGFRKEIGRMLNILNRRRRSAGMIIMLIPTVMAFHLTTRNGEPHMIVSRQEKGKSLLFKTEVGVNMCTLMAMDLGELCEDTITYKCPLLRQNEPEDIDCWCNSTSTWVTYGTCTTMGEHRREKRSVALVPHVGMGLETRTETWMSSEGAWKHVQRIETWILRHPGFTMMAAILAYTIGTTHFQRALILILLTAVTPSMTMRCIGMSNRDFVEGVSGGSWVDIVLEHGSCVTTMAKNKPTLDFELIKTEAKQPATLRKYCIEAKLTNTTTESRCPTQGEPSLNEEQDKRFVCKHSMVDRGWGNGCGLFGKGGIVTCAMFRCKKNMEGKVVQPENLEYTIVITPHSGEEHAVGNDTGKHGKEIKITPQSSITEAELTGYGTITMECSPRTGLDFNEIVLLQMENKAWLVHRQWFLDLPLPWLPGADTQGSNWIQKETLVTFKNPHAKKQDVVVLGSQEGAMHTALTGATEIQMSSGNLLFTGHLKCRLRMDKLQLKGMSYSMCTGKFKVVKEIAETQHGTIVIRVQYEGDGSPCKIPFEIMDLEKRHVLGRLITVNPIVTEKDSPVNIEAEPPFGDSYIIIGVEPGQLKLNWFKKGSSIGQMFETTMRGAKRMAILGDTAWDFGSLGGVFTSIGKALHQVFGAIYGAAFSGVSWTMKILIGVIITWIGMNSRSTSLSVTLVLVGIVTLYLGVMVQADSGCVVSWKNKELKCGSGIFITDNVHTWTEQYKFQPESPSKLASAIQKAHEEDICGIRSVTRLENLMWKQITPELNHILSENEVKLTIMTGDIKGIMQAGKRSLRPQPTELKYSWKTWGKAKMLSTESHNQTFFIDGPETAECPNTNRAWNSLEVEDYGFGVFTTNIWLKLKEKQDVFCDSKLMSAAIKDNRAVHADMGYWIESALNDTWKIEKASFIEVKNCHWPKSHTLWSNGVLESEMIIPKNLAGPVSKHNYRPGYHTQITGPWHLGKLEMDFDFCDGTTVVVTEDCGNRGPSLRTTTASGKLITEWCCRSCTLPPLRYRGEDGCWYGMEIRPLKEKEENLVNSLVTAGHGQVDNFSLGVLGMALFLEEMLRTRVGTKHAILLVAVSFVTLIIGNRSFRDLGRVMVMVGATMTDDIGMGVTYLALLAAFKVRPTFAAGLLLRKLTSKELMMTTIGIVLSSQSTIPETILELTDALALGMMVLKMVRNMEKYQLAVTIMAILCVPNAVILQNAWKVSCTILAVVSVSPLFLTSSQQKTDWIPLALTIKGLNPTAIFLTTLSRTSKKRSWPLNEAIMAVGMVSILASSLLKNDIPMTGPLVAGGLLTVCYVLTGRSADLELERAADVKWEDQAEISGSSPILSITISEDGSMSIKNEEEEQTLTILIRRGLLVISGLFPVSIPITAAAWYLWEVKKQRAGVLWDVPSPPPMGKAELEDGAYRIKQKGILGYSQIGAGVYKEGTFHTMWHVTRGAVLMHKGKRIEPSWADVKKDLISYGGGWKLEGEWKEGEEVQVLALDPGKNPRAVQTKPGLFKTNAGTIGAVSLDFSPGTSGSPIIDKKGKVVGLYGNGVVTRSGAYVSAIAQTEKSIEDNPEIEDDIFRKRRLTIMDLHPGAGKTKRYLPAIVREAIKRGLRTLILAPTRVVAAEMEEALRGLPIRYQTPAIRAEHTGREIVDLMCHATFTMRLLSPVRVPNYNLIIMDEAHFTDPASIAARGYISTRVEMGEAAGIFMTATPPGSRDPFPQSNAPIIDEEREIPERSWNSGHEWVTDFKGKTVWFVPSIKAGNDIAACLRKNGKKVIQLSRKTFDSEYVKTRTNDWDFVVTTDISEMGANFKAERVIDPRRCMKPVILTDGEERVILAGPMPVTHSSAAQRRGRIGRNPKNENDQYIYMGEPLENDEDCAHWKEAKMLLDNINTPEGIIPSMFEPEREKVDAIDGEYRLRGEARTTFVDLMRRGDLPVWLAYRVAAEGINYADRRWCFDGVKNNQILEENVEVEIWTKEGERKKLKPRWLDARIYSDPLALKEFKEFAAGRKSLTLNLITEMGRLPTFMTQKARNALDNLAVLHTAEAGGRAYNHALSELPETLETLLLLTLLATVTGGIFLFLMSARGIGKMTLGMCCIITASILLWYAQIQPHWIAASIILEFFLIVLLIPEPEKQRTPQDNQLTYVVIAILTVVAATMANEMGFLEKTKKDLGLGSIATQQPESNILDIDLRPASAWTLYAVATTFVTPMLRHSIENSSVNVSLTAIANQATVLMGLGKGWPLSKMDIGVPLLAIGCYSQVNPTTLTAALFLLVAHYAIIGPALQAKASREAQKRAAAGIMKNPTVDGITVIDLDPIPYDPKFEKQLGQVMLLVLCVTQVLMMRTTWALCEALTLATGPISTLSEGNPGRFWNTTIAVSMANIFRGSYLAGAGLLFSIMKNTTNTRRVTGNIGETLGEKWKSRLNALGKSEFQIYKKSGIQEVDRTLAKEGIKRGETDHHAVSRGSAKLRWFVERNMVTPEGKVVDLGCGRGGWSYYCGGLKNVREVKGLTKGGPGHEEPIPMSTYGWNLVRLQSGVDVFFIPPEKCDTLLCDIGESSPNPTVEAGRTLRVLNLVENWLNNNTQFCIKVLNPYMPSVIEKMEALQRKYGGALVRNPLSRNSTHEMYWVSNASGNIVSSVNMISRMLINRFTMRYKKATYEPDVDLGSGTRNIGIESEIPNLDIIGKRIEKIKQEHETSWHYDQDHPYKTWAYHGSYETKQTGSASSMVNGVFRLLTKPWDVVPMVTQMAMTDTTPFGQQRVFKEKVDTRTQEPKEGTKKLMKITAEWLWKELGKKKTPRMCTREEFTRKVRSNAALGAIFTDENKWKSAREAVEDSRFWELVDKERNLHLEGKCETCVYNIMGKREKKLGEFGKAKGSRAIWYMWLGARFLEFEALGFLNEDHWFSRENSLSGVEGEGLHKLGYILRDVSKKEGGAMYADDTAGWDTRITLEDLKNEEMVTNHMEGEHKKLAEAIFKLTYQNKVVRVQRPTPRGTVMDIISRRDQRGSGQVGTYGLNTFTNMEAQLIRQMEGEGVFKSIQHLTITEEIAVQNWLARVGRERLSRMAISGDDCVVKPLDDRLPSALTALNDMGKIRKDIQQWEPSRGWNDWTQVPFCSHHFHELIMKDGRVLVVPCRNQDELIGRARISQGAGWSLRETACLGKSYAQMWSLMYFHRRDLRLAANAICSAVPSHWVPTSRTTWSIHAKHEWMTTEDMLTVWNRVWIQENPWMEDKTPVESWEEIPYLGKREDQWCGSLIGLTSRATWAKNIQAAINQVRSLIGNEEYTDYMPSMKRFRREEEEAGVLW
Experiment: Dengue-2 NS5 methyltransferase inhibitors, primary screen, biochemical, confirmation dose response (AID 588689)
Details: Dengue-2 NS5 methyltransferase capping enzyme assay, at 25 µM, stronger effect = higher value

SMILES	inhibition	inhibition (measured here: pilot screen replicate inhibition) [%]
Cc1cc(C(=O)OC(C)C(=O)NC2CCCCC2)c(C)o1 (stereo not drawn)	3.67% (inactive)	
O=C(NC1CC2CCCC(C1)N2CC(=O)N1CCCc2ccccc21)C1CCCCC1 (stereo not drawn)	-6.56% (inactive)	
Cc1cccc(-n2cnc3sc(C)c(C)c3c2=O)c1	3.09% (inactive)	
CN1C(=O)S/C(=C\c2ccccc2OCc2ccc(C(=O)O)cc2)C1=O	2.95% (inactive)	
COC(=O)c1ccc(COc2ccc(/C=N/Nc3cccc(C(=O)O)c3)cc2)cc1	8.5% (inactive)	
O=C1NC(=S)N/C1=C\c1ccccc1OCc1ccc(C(=O)O)cc1	-6.96% (inactive)	
C=CCc1cc(C=O)cc(OC)c1OCc1ccc(C(=O)O)cc1	-5.83% (inactive)	
COc1cc(/C=C2/NC(=O)NC2=O)cc(Br)c1OCc1ccc(C(=O)O)cc1	-4.44% (inactive)	
COC(=O)c1ccc(COc2ccccc2/C=N/NS(=O)(=O)c2ccccc2)cc1	-8.06% (inactive)	
O=C(O)c1ccc(COc2ccc(CO)cc2Cl)cc1	-1.37% (inactive)	
O=C(O)c1ccc(COc2ccccc2/C=C2/NC(=O)N(c3cccc(Cl)c3)C2=O)cc1	6.55% (inactive)	
Cc1cccc(C(=O)OCC(=O)Nc2c(C)n(C)n(-c3ccccc3)c2=O)c1O	-4.38% (inactive)	
N#Cc1ccc(NC(=O)c2sc3cc(C(F)(F)F)cnc3c2-c2cccs2)cc1	-3.46% (inactive)	
CC(C)CN(C(=O)c1ccc(N2CCCC2=O)cc1)C1CCS(=O)(=O)C1 (stereo not drawn)	2.16% (inactive)	
COc1ccc(N(C(=O)c2ccco2)C(C(=O)NC2CCCC2)c2ccc(OC)c(OC)c2)cc1 (stereo not drawn)	-4.04% (inactive)	
N#Cc1ccc2ccn(CC(=O)NCc3ccco3)c2c1	-5.46% (inactive)	
O=C(CCn1cnc2ccccc2c1=O)Nc1ccc(Cl)c(Cl)c1	1.31% (inactive)	
COc1cccc(/C=N/Nc2ccc([N+](=O)[O-])cc2)c1O	-38.8% (inactive)	
O=C(COc1ccccc1/C=C\c1nc(O)c([N+](=O)[O-])c(=O)[nH]1)Nc1ccccc1	2.19% (inactive)	
CCOc1ccccc1/C=C\c1nc(O)c([N+](=O)[O-])c(=O)[nH]1	5.29% (inactive)	
COc1cccc(/C=C/c2ccccn2)c1O	-0.77% (inactive)	

SMILES	inhibition	inhibition (measured here: pilot screen replicate inhibition) [%]
CCCCCCSc1cc(-c2nc3cc(C)ccn3c2NC2CCCCC2)ccc1OC	-8.81% (inactive)	
O=C(c1ccc(Cn2c(=O)[nH]c3ccsc3c2=O)cc1)N1CCN(c2ccccc2)CC1	-1.16% (inactive)	
COc1ccc(CN(C)C(=O)c2cccc(NS(=O)(=O)c3ccccc3)c2)c(OC)c1	0.32% (inactive)	
O=C(CN(c1ccc(F)cc1)S(=O)(=O)c1ccccc1)NC1CCCCCC1	0% (inactive)	
Cc1ccc(/C=C/c2nc3sc(C(=O)O)c(C)c3c(=O)[nH]2)cc1[N+](=O)[O-]	-2.44% (inactive)	
COc1cccc(CNC(=O)Cn2ccc3cc(S(=O)(=O)N4CCCC4)ccc32)c1	-0.45% (inactive)	
COc1ccc(N(C(=O)Cn2nnc(-c3ccc(Cl)cc3)n2)C(C(=O)NCC2CCCO2)c2ccncc2)cc1 (stereo not drawn)	-2.22% (inactive)	
COc1ccc(/C=N/NC(=O)c2nn(-c3ccccc3)c(=O)c3c(N)scc23)cc1	50% (inactive)	
CCOC(=O)c1nn(-c2ccccc2)c(=O)c2c(N)scc12	7.81% (inactive)	
COc1ccc(/C=N/NC(=O)c2nn(-c3ccc(Cl)cc3)c(=O)c3c(N)scc23)cc1	65.9% (inactive)	10.3
CCOC(=O)c1nn(-c2ccc(C)cc2)c(=O)c2c(N)scc12	12.4% (inactive)	
Cc1ccc2c(c1)NC(=O)c1cccnc1N2	-0.54% (inactive)	
Cc1nnc(SC(C)C(=O)N(C)C2CCCCC2)n1N (stereo not drawn)	-0.37% (inactive)	
CCOc1cc(C(=O)NCCC(=O)N2CCC3(CC2)NCCc2[nH]cnc23)cc(OCC)c1OCC	-6.21% (inactive)	
CCCCN1CC[C@H]2C=CC[C@@H](C(=O)N3CCN(c4ccccc4)CC3)[C@H]2C1=O	-5.46% (inactive)	
Cc1ccc(-n2nc(CN3CCOCC3)c(-c3ccccc3)c2N)cc1Cl	-2.18% (inactive)	
O=Cc1cc(N=Nc2ccc(S(=O)(=O)O)cc2)ccc1O	14.6% (inactive)	
O=Cc1cc(N=Nc2ccccc2Cl)ccc1O	11.1% (inactive)	
COc1ccc(/C=C2/C(=O)N(c3c(F)c(F)c(F)c(F)c3F)N=C2C)cc1	27.1% (inactive)	
CCOC(=O)c1sc(Nc2ccc(OCC)cc2)nc1C	-9.95% (inactive)	
Cc1ccc(NC(=C(C#N)C#N)c2ccccc2)cc1	6.86% (inactive)	

SMILES	inhibition	inhibition (measured here: pilot screen replicate inhibition) [%]
O=C1C(=O)N(CCCn2ccnc2)C(c2ccc([N+](=O)[O-])cc2)/C1=C(\O)c1ccc2c(c1)OCCO2 (stereo not drawn)	-1.86% (inactive)	
O=C(C[C@@H]1C/C=C\C[C@H](Cc2ccc(F)cc2)C(=O)OCCNC1=O)N[C@H](CO)Cc1ccccc1	-4.01% (inactive)	
O=[N+]([O-])c1ccc(O)c(C=Nc2ccc3c(c2)OCCO3)c1	2.55% (inactive)	
O=[N+]([O-])c1cc(Br)cc(C=Nc2ccc3c(c2)OCO3)c1O	17.9% (inactive)	
O=C(O)c1ccc(NC2OC[C@@H](O)[C@H](O)[C@H]2O)cc1 (stereo partly drawn)	1.47% (inactive)	
CC(=O)Nc1ccc(S(=O)(=O)NC2CC(=O)N(c3ccc(C)c(C)c3)C2)cc1 (stereo not drawn)	-8.06% (inactive)	
CCCCn1c(N)c(N(CCC(C)C)C(=O)CCCc2nc3ccccc3s2)c(=O)[nH]c1=O	0.96% (inactive)	
CCCSc1nc(O)c(C2OC(=O)c3c2ccc(OC)c3OC)c(=O)n1C (stereo not drawn)	4.42% (inactive)	
CCSc1nc(O)c(C2OC(=O)c3c2ccc(OC)c3OC)c(=O)n1-c1ccccc1 (stereo not drawn)	-0.81% (inactive)	
Cc1ccc(CNC(=O)Cn2c(=O)c3sccc3n(Cc3ccc([N+](=O)[O-])cc3)c2=O)cc1	-4.46% (inactive)	
COc1cc2c(cc1C1C(C#N)=C(N)OC3=C1C(=O)CC(C)(C)C3)OCO2 (stereo not drawn)	2.7% (inactive)	
COc1ccc(C(C(=O)NC(C)(C)C)N(C(=O)CNC(=O)c2cccs2)c2cccnc2)cc1OC (stereo not drawn)	0.81% (inactive)	
CCN(CCCNC(=O)C1CCN(S(=O)(=O)CC)CC1)c1ccccc1	0% (inactive)	
CCOC(=O)C1CCN(c2c(NCCCN(CC)c3ccccc3)c(=O)c2=O)CC1	-1.39% (inactive)	
N#Cc1c(NC(=O)C(=O)NCCCN2CCOCC2)sc2c1CCC2	-10.5% (inactive)	
COc1ccc(C(c2c(C)n(C)n(-c3ccccc3)c2=O)c2c(C)n(C)n(-c3ccccc3)c2=O)c(OC)c1OC	4.27% (inactive)	
COc1cccc(COC(=O)c2c(C)nn(-c3ccccc3)c2Cl)c1OC	-1.3% (inactive)	
O=C(CC1(CC(=O)N2CCOCC2)CCCC1)Nc1ccccc1	1.1% (inactive)	
Cc1c(C(c2ccc(C(=O)O)cc2)c2c(C)n(C)n(-c3ccccc3)c2=O)c(=O)n(-c2ccccc2)n1C	-3.92% (inactive)	
Cc1c(C(c2cccc(O)c2)c2c(C)n(C)n(-c3ccccc3)c2=O)c(=O)n(-c2ccccc2)n1C	0.66% (inactive)	
Cc1[nH]n(-c2ccccc2)c(=O)c1N=Nc1ccccc1C(=O)N1CCOCC1	-1.82% (inactive)	

SMILES	inhibition	inhibition (measured here: pilot screen replicate inhibition) [%]
Cc1[nH]n(-c2ccccc2)c(=O)c1N=Nc1ccccc1O	-2.22% (inactive)	
Cc1c(C(c2ccc([N+](=O)[O-])cc2)c2c(C)n(C)n(-c3ccccc3)c2=O)c(=O)n(-c2ccccc2)n1C	-2.74% (inactive)	
Cc1ccc(C(C[N+](=O)[O-])c2c(C)[nH]n(-c3ccccc3)c2=O)cc1 (stereo not drawn)	12.3% (inactive)	
Cc1[nH]n(-c2ccccc2)c(=O)c1C(C[N+](=O)[O-])c1ccc(F)cc1 (stereo not drawn)	1.46% (inactive)	
Cc1[nH]n(-c2ccccc2)c(=O)c1C(c1ccccc1C(=O)O)c1c(C)[nH]n(-c2ccccc2)c1=O	-2.59% (inactive)	
COC(=O)[C@@H]1C[C@@]2(O)[C@H](O)[C@H](O)[C@H](O)C[C@H]2N1Cc1cccc2ccccc12	-3.14% (inactive)	
Cc1nonc1CN(C)C(=O)CC1C(=O)NCCN1Cc1c(F)cccc1Cl (stereo not drawn)	0% (inactive)	
Cc1ccc(OCc2cc(C(=O)N3CCCC(O)C3)no2)cn1 (stereo not drawn)	3.18% (inactive)	
COc1ccc(-c2cc(C(F)(F)F)nc(NCc3cccs3)n2)cc1	-0.64% (inactive)	
Cc1csc(NC(=O)c2ccc(COc3ccccc3)o2)n1	-0.81% (inactive)	
COc1cccc(NC(=S)NC2CC3CCCC(C2)N3C2CCCC2)c1 (stereo not drawn)	-6.24% (inactive)	
CCCCCN(C(=O)CCC(=O)OCc1cccc(C(F)(F)F)c1)c1c(N)n(CCCC)c(=O)[nH]c1=O	-5.15% (inactive)	
Cc1[nH]n(-c2cccc([N+](=O)[O-])c2)c(=O)c1-c1ccccc1	-10.7% (inactive)	
Cc1[nH]n(-c2ccccc2)c(=O)c1N=Nc1cccc([N+](=O)[O-])c1	-3.97% (inactive)	
Cc1[nH][nH]c(=O)c1C(c1ccc(O)c([N+](=O)[O-])c1)c1c(C)[nH][nH]c1=O	5.19% (inactive)	
O=c1c2cc([N+](=O)[O-])cc([N+](=O)[O-])c2[nH]n1-c1ccccc1	22.2% (inactive)	
COc1ccc(-n2c3c(cc(C(=O)NC4CCSC4=O)c2=O)C(=O)CC(C)(C)C3)cc1 (stereo not drawn)	3.46% (inactive)	
CC1(C)CC(=O)C=C(c2ccc3ccccc3c2)C1	6.35% (inactive)	
CC1CCCN(CCC(=O)Nc2ccc3c(c2)CCC3)C1 (stereo not drawn)	-0.41% (inactive)	
